This is a sample that favours compounds with a hit; in the whole collection about 2.4% have one here.
Rango complex inh: prevents formation of the Rango-importin beta complex; Rango CFP/YFP FRET sensor + importin beta, 45 min; Q14974; 340,000 tested, 0.031% active; Potency, µM (doses to about 92.2 µM), for the others: top-dose inhibition of complex formation; calls by dose curve;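 note: 0% = DMSO wells and 100% = buffer wells lacking importin beta; nearly all actives have a fitted effect of over 15% in size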
Target sequence (Q14974 whole entry, looked up): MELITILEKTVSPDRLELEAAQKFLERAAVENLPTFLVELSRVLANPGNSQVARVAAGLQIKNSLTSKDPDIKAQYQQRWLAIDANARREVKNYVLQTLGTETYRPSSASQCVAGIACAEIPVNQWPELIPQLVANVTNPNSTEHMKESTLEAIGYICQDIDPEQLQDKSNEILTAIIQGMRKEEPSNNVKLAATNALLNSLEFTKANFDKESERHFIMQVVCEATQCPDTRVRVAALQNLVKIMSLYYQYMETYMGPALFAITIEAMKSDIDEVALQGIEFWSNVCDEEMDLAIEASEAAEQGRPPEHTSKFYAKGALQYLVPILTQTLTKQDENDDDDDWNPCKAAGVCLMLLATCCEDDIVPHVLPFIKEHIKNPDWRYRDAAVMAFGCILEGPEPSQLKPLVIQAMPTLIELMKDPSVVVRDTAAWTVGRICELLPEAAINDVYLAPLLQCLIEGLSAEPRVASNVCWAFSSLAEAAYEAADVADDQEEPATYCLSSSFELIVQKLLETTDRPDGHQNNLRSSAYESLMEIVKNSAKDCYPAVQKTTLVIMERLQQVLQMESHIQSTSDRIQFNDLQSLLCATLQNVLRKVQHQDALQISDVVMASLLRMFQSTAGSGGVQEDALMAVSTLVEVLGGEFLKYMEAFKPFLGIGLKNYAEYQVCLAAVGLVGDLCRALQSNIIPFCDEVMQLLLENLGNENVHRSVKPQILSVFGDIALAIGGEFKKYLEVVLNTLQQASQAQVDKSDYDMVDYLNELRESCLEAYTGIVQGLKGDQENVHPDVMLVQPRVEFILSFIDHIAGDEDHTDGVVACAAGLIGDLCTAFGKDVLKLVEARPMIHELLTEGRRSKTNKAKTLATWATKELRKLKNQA
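FRET biosensor Rango (snurportin 1 IBB between N-terminal EYFP and C-terminal Cerulean), 50 nM in PBS/1 mM DTT/0.02% Tween-20/0.1% BSA, preincubated 5 min RT with compound; 0.125 microM importin beta added, 45 min RT, CFP/YFP FRET ratio read.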
Tb PFK inh: T. brucei PFK enzyme inhibition; T. brucei PFK, ADP-Glo luminescence; 330,000 tested, 0.17% active; O15648; Potency, µM (titrated, usually from 57.5 µM), for the others: at the highest dose activity, negative = inhibition, most hits filed as inhibitors; AID 485367;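 note: 0% = uninhibited 1x PFK enzyme wells and -100% = no-enzyme wells; nearly all actives have a fitted effect of over 60% in size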
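Compounds were pin-transferred as a titration series up to 57 uM into substrate buffer (0.5 mM F6P, 0.1 mM ATP, pH 8.0), then 1.25 nM PFK was added and reactions ran 45 min before ADP-Glo detection.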
Tb PGK inh: blocks T. brucei phosphoglycerate kinase. P07378. PGK/GAPDH coupled, Kinase-Glo luminescence, 60 min. Potency, µM (series often up to 57.5 µM), for inactives: top-dose activity change, negative = inhibition, usual class: inhibitors. 380,000 tested, 0.043% active; note: % is set by controls: 0 for no effect and ±100 for the full control effect; nearly all actives have a fitted effect of over 60% in size
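Recombinant glycosomal PGK reaction used 1,3-bisphosphoglycerate generated in-well by GAPDH (100nM final) in 100mM TEA pH 7.6, 5mM MgCl2, 0.01% Tween-20. After 60 minutes at room temperature, ATP was read by Kinase-Glo Plus luminescence end-point.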
ELG1 repair inh: ELG1-dependent DNA repair inhibition | Potency, µM (series often up to 46.1 µM), for the others: top-dose activity change, negative = inhibition, hits mostly inhibitors | HEK293T ELG1-luciferase reporter, luminescence, 16 h; DNA damage induced by 5-fluorouridine | 330,000 tested, 2.3% active; note: % is set by controls: 0 for no effect and ±100 for the full control effect; nearly all actives have a fitted effect of over 55% in size
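Overnight (16 hr) co-exposure of 2,000 cells/well to 5-fluorouridine and compound at 37 °C preceded detection. Luciferase was quantified via ONE-Glo luminescence; loss of signal denotes inhibition.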
Rango release inh: prevents RanGTP from dissociating the Rango-importin beta complex | O95149+P62826 | Biochemical FRET Rango-importin beta, RanGTP-induced dissociation | Potency, µM (doses to about 46.1 µM), inactives show at the highest dose activity change, negative = inhibition | 340,000 tested, 0.071% active | AID 540253; calls by dose curve; note: % of control where 0% means no effect; nearly all actives have a fitted effect of over 45% in size
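Two FRET readings bracket the reaction: one 5 min after compound meets Rango–importin beta, another 45 min after RanGTP-RCC1 (0.6 uM Ran, 0.2 uM RCC1, 2 mM GTP) is added. Only the second defines inhibition.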
PKM2 act: increases activity of human pyruvate kinase M2 | P14618 | purified PKM2, Kinase-Glo ATP luminescence, activation; response scale: 0% is enzyme alone, no compound | Potency, µM (highest dose often 57.5 µM), for the others: top-dose activation, hits mostly activators | 260,000 tested, 0.34% active | AID 1631; note: % is set by controls: 0 for no effect and ±100 for the full control effect; nearly all actives have a fitted effect of over 55% in size
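Purified hPK-M2 (>95% pure) converted ADP (0.1 mM final) to ATP with 0.5 mM PEP in 50 mM imidazole pH7.2, KCl, MgCl2, Tween 20, BSA; 1 h at room temperature. ATP detected by Kinase-Glo luminescence.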
ELG1 FLuc counter: luciferase inhibition in cell-free luciferin readout for ELG1 hits; cell-free firefly luciferase luminescence counter-screen, ViewLux; 350 tested, 3% active; Potency, µM (top dose mostly 46.1 µM), for the others: top-dose activity change, negative = inhibition, most hits filed as inhibitors; AID 624247; shares compounds with ELG1 repair inh; note: % is set by controls: 0 for no effect and ±100 for the full control effect
ELG1-Luc inh: inhibits ELG1-dependent DNA repair in HEK293T cells, confirmed. AID 624248. Potency, µM (series often up to 46.1 µM), for inactives: at the highest dose activity change, negative = inhibition, actives largely listed as inhibitors. 670 tested, 68% active. shares compounds with ELG1 repair inh. HEK293T ELG1-luciferase levels, luminescence; cells co-treated with 5-fluorouridine; note: % is set by controls: 0 for no effect and ±100 for the full control effect; nearly all actives have a fitted effect of over 55% in size
ELG1 MMS Luc: confirmation of human ELG1 repair inhibitors, MMS stimulated; AID 624249; 670 tested, 53% active; Potency, µM (series often up to 46.1 µM), without a hit: at the highest dose activity change, negative = inhibition, usual class: inhibitors; shares compounds with ELG1 repair inh; HEK293T luciferase-tagged ELG1 level, MMS stimulated; note: % is set by controls: 0 for no effect and ±100 for the full control effect; nearly all actives have a fitted effect of over 60% in size
ELG1 5FU viab: confirmation of ELG1 repair inhibitors: viability with 5FU | shares compounds with ELG1 repair inh | cell viability with 5-FU, ELG1-dependent repair | Potency, µM (titrated, usually from 46.1 µM), for the others: top-dose activity change, negative = viability loss, actives largely listed as cytotoxic | 670 tested, under 10 active | AID 624250;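 note: ELG1-luc HEK293T cells cotreated with 5-fluorouridine at 10 µM final; viability measured 16 h after compound addition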
ELG1 MMS viab: confirmation of ELG1 repair inhibitors: viability with MMS; shares compounds with ELG1 repair inh; Cell viability with MMS, ELG1-dependent DNA repair; Potency, µM (series often up to 46.1 µM), inactives show at the highest dose activity change, negative = viability loss, actives largely listed as cytotoxic; 670 tested, 33% active;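 note: ELG1-luc HEK293T cells co-treated with 10 µM MMS; viability read 16 h after compound addition; % is set by controls: 0 for no effect and ±100 for the full control effect; nearly all actives have a fitted effect of over 60% in size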
ELG1 unstim viab: affects unstimulated cell viability, ELG1 hit counter-screen | 900 tested, 8% active | shares compounds with ELG1 repair inh | cell viability counter-screen, unstimulated, luminescence | Potency, µM (highest dose often 45.9 µM), for inactives: top-dose activity change, negative = loss of viability, hits mostly cytotoxic;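 note: compound exposure lasted 16 hours before reading; % is set by controls: 0 for no effect and ±100 for the full control effect; nearly all actives have a fitted effect of over 55% in size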
FLuc enzyme: inhibits purified firefly luciferase, counter-screen for ELG1 hits. Potency, µM (titrated, usually from 57.5 µM), inactives show at the highest dose activity, negative = inhibition, usual class: inhibitors. AID 624253. shares compounds with ELG1 repair inh. 350 tested, 10% active. purified firefly luciferase, luminescence counter-screen; note: % is set by controls: 0 for no effect and ±100 for the full control effect
Active calls of the source: *; [ ] = remark or other dose. Unless noted, calls come from the whole dose curve; as a rule, active = well fitted curve in the direction sought with a large enough effect; inconclusive = small, poorly fitted or top-dose-only effect, or another doubt; inactive = no such curve, though single readings can be large; an effect the other way counts as inactive or inconclusive. Potency is the fitted concentration of half-maximal effect.

Screening Cc1c(C(C)C)c(=O)n(-c2ccc(S(=O)(=O)N3CCOCC3)cc2)n1C returned Rango complex inh -4%, Tb PFK inh 1%, Tb PGK inh 0%, ELG1 repair inh 3%, Rango release inh 4% and PKM2 act -5%.
O=C(COC(=O)C1CC2C=CC1C2)Nc1c(Br)cc([N+](=O)[O-])cc1Br (stereo not drawn) was read as Rango complex inh -1%, Tb PFK inh 14%, Tb PGK inh inactive, ELG1 repair inh 4.6µM*, Rango release inh 7%, ELG1-Luc inh 7.9µM*, ELG1 MMS Luc 18%, ELG1 5FU viab inconclusive, ELG1 MMS viab inconclusive and ELG1 unstim viab inconclusive.
`COc1cccc(-c2nc(-c3ccc4c(c3)-c3ccccc3S4(=O)=O)c(-c3ccccc3)[nH]2)c1OC` gave Rango complex inh inconclusive, Tb PFK inh -3%, Tb PGK inh 8%, ELG1 repair inh 2.6µM*, Rango release inh inconclusive, PKM2 act 5%, ELG1-Luc inh 3.5µM*, ELG1 MMS Luc -16%, ELG1 5FU viab inconclusive, ELG1 MMS viab inconclusive and ELG1 unstim viab -2%.
`COc1ccccc1NC(=O)Nc1nc(CC(=O)Nc2ccc(F)c(F)c2)cs1` gave Rango complex inh 2%, Tb PFK inh 0%, Tb PGK inh 9%, ELG1 repair inh 4.6µM*, Rango release inh 10%, ELG1-Luc inh 22µM*, ELG1 MMS Luc 8%, ELG1 5FU viab 6%, ELG1 MMS viab -7% and ELG1 unstim viab inconclusive.
For CCOCCOC(=O)c1[nH]c2c(c1C)C(=O)CC(c1cc(OC)c(OC)c(OC)c1)C2 (stereo not drawn) the results were Rango complex inh -2%, Tb PFK inh -7%, Tb PGK inh -11%, ELG1 repair inh 4.1µM*, Rango release inh -10%, ELG1-Luc inh 10µM*, ELG1 MMS Luc 6.3µM*, ELG1 5FU viab -5%, ELG1 MMS viab inconclusive and ELG1 unstim viab inconclusive.
`CN(C)S(=O)(=O)c1ccc(N2CCCC2)c(C(=O)NNC(=O)COc2cccc(F)c2)c1` gave Rango complex inh -1%, Tb PFK inh 0%, Tb PGK inh inactive, ELG1 repair inh -6% and Rango release inh 27%.
CCOc1ccccc1C1C(C(=O)Nc2ccccc2)=C(C)Nc2nc(SCC(=O)c3ccc(C)cc3)nn21 (stereo not drawn) was read as Tb PGK inh 0%.
For Cc1sc2ncnc(N3CCC(C(=O)N(C)CC(=O)Nc4ccc(Cl)c(C(F)(F)F)c4)CC3)c2c1C the results were Rango complex inh -2%, Tb PFK inh -8%, Tb PGK inh -8%, ELG1 repair inh 3.7µM*, Rango release inh 11%, ELG1 FLuc counter inconclusive, ELG1-Luc inh 7.1µM*, ELG1 MMS Luc 7.1µM*, ELG1 5FU viab inconclusive, ELG1 MMS viab inconclusive, ELG1 unstim viab inconclusive and FLuc enzyme -15%.
`CCN(CC)S(=O)(=O)c1ccc(N2CCOCC2)c(NC(=O)COc2ccccc2)c1` gave Rango complex inh 3%, Tb PFK inh -3%, Tb PGK inh 5%, ELG1 repair inh inconclusive, Rango release inh 9% and PKM2 act 10%.
COc1ccc(-c2nnc(SCC(=O)Nc3cccc(C)c3)s2)cc1 was read as Tb PGK inh -10%.
Screening Cn1c(SCC(=O)NC2CCCCC2)nnc1C(F)(F)F returned Tb PGK inh -5%.
For c1ccc(-c2cc3cc4c(cc3cn2)OCO4)cc1 the results were Rango complex inh 4%, Tb PFK inh 11%, Tb PGK inh -13%, ELG1 repair inh inconclusive, Rango release inh inconclusive and ELG1 unstim viab inconclusive.
Screening COc1ccccc1/C=C/c1nc2ccccc2o1 returned ELG1 unstim viab 0%.
For COc1ccccc1Nc1nc(N2CCOCC2)nc(N2CCOCC2)n1 the results were Rango complex inh 3%, Tb PFK inh 0%, Tb PGK inh -9%, ELG1 repair inh 1.6µM*, Rango release inh 9%, ELG1 FLuc counter 0%, ELG1-Luc inh 7.9µM*, ELG1 MMS Luc 2%, ELG1 5FU viab inconclusive, ELG1 MMS viab -2%, ELG1 unstim viab -8% and FLuc enzyme 4%.
`CCOC(=O)N1CCc2c(sc3c2c(=O)n(Cc2ccccc2)c(=O)n3CC(=O)Nc2ccc(C)c(C)c2)C1` gave Tb PGK inh 4%.

Bioassay records from PubChem.
